Values without a mark were called inactive. Records with an inconclusive call do not appear. Where a call stands in place of a potency, no number is given. Activity calls are given as the source filed them. Unless noted, the call rests on the fitted dose curve; in most records, active means well fitted curve in the direction sought with a large enough effect in the repeat runs; inconclusive means weak or mixed curves; inactive means no such curve, though single readings can be large; an effect the other way counts as inactive or inconclusive.
Legend:
[1] = qHTS assay to identify small molecule antagonists of the androgen receptor (AR) signaling pathway using the MDA cell line in the presence of 0.5 nM R1881 - cell viability counter screen (AID 1259242); further: nearly all actives have a fitted effect of over 45% in size; further: potency means the concentration at half of the fitted maximal effect
Method in brief: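 MDA-kb2 cells (human breast carcinoma, stably carrying MMTV-luciferase reporter) were exposed to compounds with 0.5 nM R1881 (final) for 16 hr at 37C, 0% CO2; viability then read as live-cell protease fluorescence (CellTiter-Fluor, 30 min) in the same wells.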

[2] = target: Androgen receptor (Homo sapiens) (UniProt P10275); test: qHTS assay to identify small molecule antagonists of the androgen receptor (AR) signaling pathway using the MDA cell line in the presence of 0.5 nM R1881 (AID 1259243); further: nearly all actives have a fitted effect of over 50% in size; further: potency means the concentration at half of the fitted maximal effect
Androgen receptor (Homo sapiens), sequence (P10275 whole entry, looked up): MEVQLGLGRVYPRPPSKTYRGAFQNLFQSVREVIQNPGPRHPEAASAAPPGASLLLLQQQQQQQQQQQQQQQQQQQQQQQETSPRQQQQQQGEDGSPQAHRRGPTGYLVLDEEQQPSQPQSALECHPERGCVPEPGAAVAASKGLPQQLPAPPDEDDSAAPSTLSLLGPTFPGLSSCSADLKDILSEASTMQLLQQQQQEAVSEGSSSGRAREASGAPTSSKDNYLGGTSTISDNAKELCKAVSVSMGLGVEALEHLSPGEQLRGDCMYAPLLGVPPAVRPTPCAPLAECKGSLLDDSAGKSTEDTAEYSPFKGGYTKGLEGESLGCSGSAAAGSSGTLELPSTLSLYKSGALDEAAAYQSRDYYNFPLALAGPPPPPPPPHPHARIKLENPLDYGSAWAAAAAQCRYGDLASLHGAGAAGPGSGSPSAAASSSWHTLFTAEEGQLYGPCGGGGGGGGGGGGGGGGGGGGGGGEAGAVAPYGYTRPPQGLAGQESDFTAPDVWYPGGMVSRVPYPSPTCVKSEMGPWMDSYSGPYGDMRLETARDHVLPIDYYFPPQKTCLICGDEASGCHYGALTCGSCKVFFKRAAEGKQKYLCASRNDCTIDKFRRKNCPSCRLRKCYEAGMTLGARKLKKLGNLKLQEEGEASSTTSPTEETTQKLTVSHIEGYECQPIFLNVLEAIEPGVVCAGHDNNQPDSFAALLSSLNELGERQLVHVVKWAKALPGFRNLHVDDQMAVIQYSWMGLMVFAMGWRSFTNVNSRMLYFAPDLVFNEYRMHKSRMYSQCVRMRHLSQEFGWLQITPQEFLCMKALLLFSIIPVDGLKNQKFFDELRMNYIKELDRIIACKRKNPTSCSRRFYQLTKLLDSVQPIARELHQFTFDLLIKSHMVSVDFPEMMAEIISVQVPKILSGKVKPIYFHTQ
Method in brief: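 MDA-kb2 human breast carcinoma cells carrying an MMTV-luciferase reporter (AR- and GR-responsive) were plated, rested 5 hr at 37C, dosed with compounds, then stimulated with 0.5 nM R1881 (final) for 16 hr; luminescence was read after ONE-Glo.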

[3] = target: Estrogen receptor (Homo sapiens) (UniProt P03372); test: qHTS assay to identify small molecule antagonists of the estrogen receptor alpha (ER-alpha) signaling pathway using the BG1 cell line in the presence of 0.1 nM 17-beta-estradiol (AID 1259244); further: nearly all actives have a fitted effect of over 50% in size; further: potency means the concentration at half of the fitted maximal effect
Estrogen receptor (Homo sapiens), sequence (P03372 whole entry, looked up): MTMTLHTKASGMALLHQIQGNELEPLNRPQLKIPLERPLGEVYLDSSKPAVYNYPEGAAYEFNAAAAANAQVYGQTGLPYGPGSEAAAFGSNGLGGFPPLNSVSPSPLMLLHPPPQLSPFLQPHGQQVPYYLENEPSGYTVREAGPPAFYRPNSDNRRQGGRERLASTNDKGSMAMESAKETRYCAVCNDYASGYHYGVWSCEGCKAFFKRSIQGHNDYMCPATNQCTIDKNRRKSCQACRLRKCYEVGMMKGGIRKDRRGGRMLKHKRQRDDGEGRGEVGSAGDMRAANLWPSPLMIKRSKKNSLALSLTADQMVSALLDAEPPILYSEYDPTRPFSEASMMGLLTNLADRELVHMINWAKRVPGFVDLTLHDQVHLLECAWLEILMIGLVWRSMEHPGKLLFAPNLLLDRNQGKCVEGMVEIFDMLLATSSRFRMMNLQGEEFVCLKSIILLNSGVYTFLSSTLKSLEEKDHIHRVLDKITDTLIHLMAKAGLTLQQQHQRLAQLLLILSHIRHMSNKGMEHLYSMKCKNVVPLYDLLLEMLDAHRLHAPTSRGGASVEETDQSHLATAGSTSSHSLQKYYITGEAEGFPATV
Method in brief: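 VM7Luc4E2 cells (endogenous full-length ER-alpha, stable 4xERE-luciferase) were grown 5 days in phenol red-free medium with charcoal-stripped FBS, then exposed 22 h at 37C to compounds plus 0.1 nM (final) 17beta-estradiol; ONE-Glo luminescence read-out.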

[4] = qHTS assay to identify small molecule HDAC inhibitors (AID 1259364); further: nearly all actives have a fitted effect of over 45% in size; further: potency means the concentration at half of the fitted maximal effect
Method in brief: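 Wild-type HCT-116 cells were plated overnight, exposed to compounds for 2 h at 37 °C, then given HDAC-Glo class I/II luminogenic reagent for 30 min at room temperature before luminescence was read.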

[5] = qHTS assay to identify small molecule HDAC inhibitors - cell viability counter screen (AID 1259365); further: nearly all actives have a fitted effect of over 50% in size; further: potency means the concentration at half of the fitted maximal effect
Method in brief: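 Wild-type HCT-116 cells, 1,500/well, cultured overnight, then compound-treated 2 h at 37 C. Viability measured as ATP luminescence with CellTiter-Glo after 30 min at room temperature.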

[6] = qHTS assay to identify small molecule antagonists of the sonic hedgehog signaling (Shh) pathway - cell viability counter screen (AID 1259367); further: nearly all actives have a fitted effect of over 55% in size; further: potency means the concentration at half of the fitted maximal effect
Method in brief: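 Using CellTiter-Fluor, viability of Gli1-Luc reporter 3T3 cells is read by fluorescence in the wells used for the Shh luciferase assay. Treatment lasts 23 hr with conditioned medium, then reagent 1 hr at 37C.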

[7] = qHTS assay to identify small molecule agonists of the sonic hedgehog signaling (Shh) pathway (AID 1259368; calls by dose curve; further: series mostly up to about 92 µM; nearly all actives have a fitted effect of over 15% in size)
Method in brief: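 NIH/3T3-derived 3T3Gli1-Luc cells carrying a stably integrated Gli1 response element–firefly luciferase reporter were plated, left 4 hr at 37 C, then given compounds in DMSO for 24 hr. Luminescence was read 30 min after adding luciferase reagent.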

[8] = qHTS assay to identify small molecule agonists of the sonic hedgehog signaling (Shh) pathway - cell viability counter screen (AID 1259366); further: nearly all actives have a fitted effect of over 50% in size; further: potency means the concentration at half of the fitted maximal effect
Method in brief: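 NIH/3T3-derived Gli1-Luc reporter cells, 2,000 per well, received compound after 4 h and were treated about 23 h at 37C. Viability measured in the same wells by CellTiter-Fluor fluorescence after 1 h.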

[9] = qHTS assay to identify small molecule antagonists of the sonic hedgehog signaling (Shh) pathway (AID 1259369; calls by dose curve; further: nearly all actives have a fitted effect of over 45% in size; further: potency means the concentration at half of the fitted maximal effect)
Method in brief: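 NIH/3T3-derived 3T3Gli1-Luc cells with stably integrated Gli1-Luc reporter were preincubated 4hr at 37 C, then given compounds in DMSO plus Shh conditioned medium and incubated 24hr. Firefly luciferase luminescence read after 30min reagent at room temperature.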

[10] = qHTS assay to identify small molecule phospholipidosis (PLD) inducers (AID 1259344; active means well fitted curve in the direction sought with a large enough effect; an effect the other way counts as inactive or inconclusive; further: potency means the concentration at half of the fitted maximal effect)
Method in brief: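 Fluorescent phospholipid staining (LipidTOX Red) measured by automated microscopy in fixed HepG2 cells after 24 h treatment; nuclei counterstained with Hoechst 33342; amiodarone as reference inducer.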

Compound	Potency [1]	Potency [2]	Potency [3]	Potency [4]	Potency [5]	Potency [6]	Potency [7]	Potency [8]	Potency [9]	Potency [10]
C[C@@H]1CC[C@@]2(OC1)O[C@H]1[C@@H](O)[C@H]3[C@@H]4CC[C@H]5C[C@@H](O[C@@H]6O[C@H](CO)[C@H](O[C@@H]7O[C@H](CO)[C@@H](O)[C@H](O[C@@H]8OC[C@@H](O)[C@H](O)[C@H]8O)[C@H]7O[C@@H]7O[C@H](CO)[C@@H](O)[C@H](O[C@@H]8O[C@H](CO)[C@@H](O)[C@H](O)[C@H]8O)[C@H]7O)[C@H](O)[C@H]6O)[C@H](O)C[C@]5(C)[C@H]4CC[C@]3(C)[C@H]1[C@@H]2C	23 µM (active)	14.5 µM (active)	57.8 µM (active)	inactive	29 µM (active)	32.5 µM (active)	inactive			
CC(C)CBr	inactive	inactive	inactive	inactive	inactive	inactive	inactive	inactive	inactive	
C[C@H]1O[C@@H](O[C@H]2[C@@H](O)C[C@H](O[C@H]3[C@@H](O)C[C@H](O[C@H]4CC[C@@]5(C)[C@H](CC[C@@H]6[C@@H]5CC[C@]5(C)[C@@H](C7=CC(=O)OC7)CC[C@]65O)C4)O[C@@H]3C)O[C@@H]2C)C[C@H](O)[C@@H]1O	inactive	inactive	inactive	inactive	inactive	inactive	inactive	inactive	inactive	2 µM (active)
O=C(NC(=O)c1c(F)cccc1F)Nc1cc(Cl)c(OC(F)(F)C(F)F)c(Cl)c1	inactive	inactive	inactive	inactive	inactive	inactive	inactive	inactive		
CCSC(C)CC1CC(=O)C(/C(CC)=N/OC/C=C/Cl)=C(O)C1 (stereo not drawn)	inactive	inactive	inactive	inactive	inactive	inactive	inactive	inactive	inactive	
CC(=O)c1ccc(-c2ccccc2)cc1	inactive	19.3 µM (active)	inactive	24.3 µM (active)	inactive	inactive		inactive	inactive	
C=CC(=O)OCC(COC(=O)C=C)(COC(=O)C=C)COC(=O)C=C	13.7 µM (active)	4.33 µM (active)	15.4 µM (active)	inactive		7.7 µM (active)	inactive	5.45 µM (active)		
CC(=O)C(Cl)(Cl)Cl	14.8 µM (active)	9.35 µM (active)	11.8 µM (active)	inactive	inactive	16.6 µM (active)	inactive	20.9 µM (active)	5.9 µM (active)	
O=C1c2ccccc2C(=O)C1C(=O)C(c1ccccc1)c1ccc(Cl)cc1 (stereo not drawn)	inactive	21.7 µM (active)	27.3 µM (active)	inactive		inactive	inactive		54.5 µM (active)	
COC(=O)N(C(=O)N1CO[C@@]2(C(=O)OC)Cc3cc(Cl)ccc3C2=N1)c1ccc(OC(F)(F)F)cc1	inactive	23.5 µM (active)	46.9 µM (active)	inactive	inactive	inactive	inactive	inactive		
CC(=O)O[C@H]1CC[C@@]2(C)C(=CC[C@@H]3[C@@H]2CC[C@]2(C)C(=O)CC[C@@H]32)C1	inactive	5.45 µM (active)	inactive	inactive	inactive	inactive	inactive	inactive		inactive
CCC(C)(C)C(=O)OC1=C(c2ccc(Cl)cc2Cl)C(=O)OC12CCCCC2	inactive	inactive	inactive	inactive	inactive	inactive	inactive			
CC(Cl)CN(C)C (stereo not drawn)	inactive	inactive	inactive	inactive	inactive		inactive	inactive		
O=C(CCl)Nc1ccccc1	61.1 µM (active)	48.6 µM (active)	61.1 µM (active)	inactive	inactive	27.3 µM (active)	inactive	12.2 µM (active)	inactive	
CCCCOCN(C(=O)CCl)c1c(CC)cccc1CC	inactive	30.6 µM (active)	inactive	inactive	inactive	61.1 µM (active)	inactive			
Nc1c(Oc2ccccc2)cc(O)c2c1C(=O)c1ccccc1C2=O	inactive	inactive	inactive		inactive			inactive	inactive	
CS(=O)(=O)c1ccc(C(=O)C2C(=O)CCCC2=O)c([N+](=O)[O-])c1	inactive		inactive	inactive	inactive		inactive	inactive		inactive
CCOCCOC(C)=O	inactive		inactive	inactive	inactive	inactive	inactive	inactive		inactive
Cc1c(Cl)c(=O)oc2cc(OP(=O)(OCCCl)OCCCl)ccc12	inactive		inactive	inactive	inactive	inactive	inactive			inactive
CC(C)(C)C(O)C(Oc1ccc(-c2ccccc2)cc1)n1cncn1 (stereo not drawn)	inactive	30.6 µM (active)		inactive	inactive	24.3 µM (active)		30.6 µM (active)	12.2 µM (active)	
CCC(C)c1cc(C(C)(C)C)cc(-n2nc3ccccc3n2)c1O (stereo not drawn)	inactive	inactive			inactive	inactive		inactive	inactive	
COP(=S)(OC)Oc1cc(Cl)c(Br)cc1Cl	inactive	54.5 µM (active)		inactive	inactive	inactive				
CC(C)N1C(=O)N(c2ccccc2)CSC1=NC(C)(C)C	inactive	54.5 µM (active)		inactive	inactive	inactive	inactive	inactive		
CCOP(=S)(OCC)SCCS(=O)(=O)CC	inactive		inactive	inactive	inactive					

— PubChem BioAssay (Tox21)
